Structures can show the parent of a compound that is named as a salt.
Tested on: HeLa
Assay: nuclear count per well, robust Z-score vs DMSO; higher = more cells (less toxicity)
Conditions: 10 µM; 6 h
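Wherever MALAT1 nuclear FISH intensity, robust Z-score vs DMSO is given: High-content confocal imaging of branched-DNA amplified FISH in 384-well plates, Hoechst-defined nuclei, score is well value minus plate DMSO median over DMSO robust SD, four wells per compound.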
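Wherever nuclear count per well, robust Z-score vs DMSO is given: Hoechst-stained nuclei counted by automated confocal imaging of four fields per well in 384-well plates, with the robust Z-score based on the per-plate DMSO median and robust SD.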

Row | Structure (SMILES) | nuclear count per well
1 | CC1(C)O[C@@H]2[C@@H](CO[C@@]3(COS(N)(=O)=O)OC(C)(C)O[C@@H]23)O1 [Topiramate] | 0.72
2 | CCCCCCCCCC(=O)N[C@@H](Cc1c[nH]c2ccccc12)C(=O)N[C@H](CC(N)=O)C(=O)N[C@@H](CC(=O)O)C(=O)N[C@@H]1C(=O)NCC(=O)N[C@@H](CCCN)C(=O)N[C@@H](CC(=O)O)C(=O)N[C@H](C)C(=O)N[C@@H](CC(=O)O)C(=O)NCC(=O)N[C@H](CO)C(=O)N[C@@H]([C@H](C)CC(=O)O)C(=O)N[C@@H](CC(=O)c2ccccc2N)C(=O)O[C@@H]1C [Daptomycin] | -0.0859
3 | Cc1ccc(/C(=C\CN2CCCC2)c2cccc(/C=C/C(=O)O)n2)cc1 [Acrivastine] | 1.05
4 | C#C[C@]1(O)CC[C@H]2[C@@H]3CCc4cc(O)ccc4[C@H]3CC[C@@]21C [Ethinyl estradiol] | 0.192
5 | CC(=O)N[C@H]1[C@H]([C@H](O)[C@H](O)CO)OC(C(=O)O)=C[C@@H]1NC(=N)N [Zanamivir] | 0.491
6 | COCCOc1nc(-c2ccc(Cl)c(Cl)c2)n(-c2ccc(NC(=O)CCl)cc2)n1 [MI 2 (MALT1 inhibitor)] | -2.56

Tested on: HeLa
Assay: MALAT1 nuclear FISH intensity, robust Z-score vs DMSO; higher = more nuclear MALAT1 lncRNA, active = -3 or less
Conditions: 10 µM; 6 h

Row | Structure (SMILES) | MALAT1 nuclear FISH intensity
7 | C[C@@H]1[C@H](O)[C@@H](C)/C=C/C=C/C=C/C=C/C=C/C=C/C=C/[C@H](O[C@@H]2O[C@H](C)[C@@H](O)[C@H](N)[C@@H]2O)C[C@@H]2O[C@](O)(C[C@@H](O)C[C@@H](O)[C@H](O)CC[C@@H](O)C[C@@H](O)CC(=O)O[C@H]1C)C[C@H](O)[C@H]2C(=O)O [Amphotericin B] | -0.929 (inactive)
8 | CC(CN(C)C)CN1c2ccccc2CCc2ccccc21 (centres undefined) [Trimipramine Maleate] | -0.761 (inactive)
9 | CNCCCN1c2ccccc2CCc2ccc(Cl)cc21 | 1.16 (inactive)
10 | COc1cc(CNC(=O)CCCCCCC(C)C)ccc1O [Dihydrocapsaicin] | 0.437 (inactive)
11 | CCN(CC)C(=O)C1(c2ccccc2)CC1CN (centres undefined) | -0.146 (inactive)
12 | CC/C=C\C/C=C\C/C=C\C/C=C\C/C=C\CCCCCC(=O)O [Docosapentaenoic acid] | -0.155 (inactive)
13 | OCc1cc(C(O)CNCCCCCCOCCCCc2ccccc2)ccc1O (centres undefined) [Salmeterol] | -0.00989 (inactive)
14 | CC(=O)N(O)CCCCCNC(=O)CCC(=O)N(O)CCCCCNC(=O)CCC(=O)N(O)CCCCCN [Deferoxamine mesylate salt] | -1.05 (inactive)
15 | CC1=Nc2ccc(Cl)cc2S(=O)(=O)N1 [Diazoxide] | 0.0694 (inactive)
16 | Nc1ncn([C@H]2C[C@H](O)[C@@H](CO)O2)c(=O)n1 [Decitabine] | -1.68 (inactive)
17 | Cn1cc(C2=C(c3cn(CCCSC(=N)N)c4ccccc34)C(=O)NC2=O)c2ccccc21 | -4.26 (active)
18 | COCCOC(=O)C1=C(C)NC(C)=C(C(=O)OC(C)C)C1c1cccc([N+](=O)[O-])c1 (centres undefined) [Nimodipine] | 0.0485 (inactive)
19 | CCCCC[C@H](O)/C=C/[C@H]1C(=O)C[C@H](O)[C@@H]1C/C=C\CCCC(=O)O [Prostaglandin  D2] | 0.0927 (inactive)
20 | CC1(C)O[C@@H]2C[C@H]3[C@@H]4C[C@H](F)C5=CC(=O)C=C[C@]5(C)[C@@]4(F)[C@@H](O)C[C@]3(C)[C@]2(C(=O)CO)O1 [Fluocinolone Acetonide] | 0.847 (inactive)
21 | Cc1nnc(NS(=O)(=O)c2ccc(N)cc2)s1 [Sulfamethizole] | -1.47 (inactive)
22 | O=C1Nc2ccccc2/C1=C1/Nc2ccccc2C1=O [Indirubin] | -1.02 (inactive)
23 | CCN(CC)CCCC(C)Nc1ccnc2cc(Cl)ccc12 (centres undefined) [Chloroquine] | 0.282 (inactive)
24 | C=C1C(=O)O[C@H]2[C@H]1CC/C(C)=C/CC[C@@]1(C)O[C@@H]21 [Parthenolide] | 10.2 (inactive)
25 | CN(C)CCCN1c2ccccc2CCc2ccc(Cl)cc21 | -0.47 (inactive)
26 | Cc1cc(CS(=O)(=O)c2ccccc2)cc(OCc2ccc(CN3CCC[C@@H]3CO)cc2)c1 | -1.72 (inactive)
27 | CCN(CC)CCNC(=O)c1cc(Cl)c(N)cc1OC | 0.662 (inactive)
28 | CN(C/C=C/C#CC(C)(C)C)Cc1cccc2ccccc12 | 0.112 (inactive)
29 | NC[C@H]1O[C@H](O[C@H]2[C@H](O)[C@@H](O[C@H]3O[C@H](CO)[C@@H](O)[C@H](N)[C@H]3O)[C@H](N)C[C@@H]2N)[C@H](N)C[C@@H]1O [Tobramycin] | -1.1 (inactive)

Reference: the supplement of paper PMC9844399
